Bioassay records (PubChem)
The list is not random: actives were taken first. Their share in the collection is about 9.9%.
KDM4E inh: blocks human JMJD2E demethylase activity. 230,000 tested, 1.6% active. JMJD2E catalytic domain, FDH-coupled NADH fluorescence (FDH is formaldehyde dehydrogenase). Potency, µM (doses to about 57.1 µM), usual class: inhibitors. AID 2147. B2RXH2; further: nearly all actives have a fitted effect of over 50% in size
Tau fibril FP: tau fibrillization inhibition (FP). 280,000 tested, 0.39% active. Potency, µM (doses to about 57.7 µM), most hits filed as inhibitors. K18 P301L tau heparin fibrillization, Alexa594 FP, 6 h. P10636; active means well fitted curve in the direction sought with a large enough effect; inconclusive means small, poorly fitted or top-dose-only effect, or another doubt; inactive means no such curve, though single readings can be large; an effect the other way counts as inactive or inconclusive; further: nearly all actives have a fitted effect of over 55% in size
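Human tau K18 […] P301L fragment, 15 uM unlabeled plus 0.24 uM Alexa 594-labeled tau (final), with compound and 20 uM heparin in 100 mM sodium acetate pH 7; 6 hr at 37 C, then Alexa 594 FP read.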
ALDH1A1 inh: inhibitors of human aldehyde dehydrogenase 1A1 | P00352 | Purified ALDH1A1, NADH fluorescence, propionaldehyde substrate | Potency, µM (doses to about 75.3 µM), actives largely listed as inhibitors | 220,000 tested, 7.3% active | AID 1030
Target sequence (P00352 whole entry, looked up): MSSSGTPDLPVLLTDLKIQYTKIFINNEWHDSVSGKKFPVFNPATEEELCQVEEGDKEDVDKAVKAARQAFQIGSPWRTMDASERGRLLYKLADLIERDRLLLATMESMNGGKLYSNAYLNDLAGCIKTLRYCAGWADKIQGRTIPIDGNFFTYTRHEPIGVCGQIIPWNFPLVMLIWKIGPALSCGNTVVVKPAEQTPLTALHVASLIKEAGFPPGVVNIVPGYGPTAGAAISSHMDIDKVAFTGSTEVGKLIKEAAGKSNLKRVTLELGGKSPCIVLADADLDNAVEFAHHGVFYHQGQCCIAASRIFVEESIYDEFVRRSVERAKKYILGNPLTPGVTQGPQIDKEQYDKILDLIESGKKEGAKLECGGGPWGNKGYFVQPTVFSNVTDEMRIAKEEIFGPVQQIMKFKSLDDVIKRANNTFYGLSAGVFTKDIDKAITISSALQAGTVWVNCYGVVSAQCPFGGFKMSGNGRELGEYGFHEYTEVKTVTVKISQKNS
Tau fibril ThT: blocks human tau fibril formation measured by thioflavin T | recombinant tau K18 P301L, heparin-induced fibrillization, ThT fluorescence | Potency, µM (titrated, usually from 57.4 µM), most hits filed as inhibitors | 270,000 tested, 2.1% active; active means well fitted curve in the direction sought with a large enough effect; inconclusive means small, poorly fitted or top-dose-only effect, or another doubt; inactive means no such curve, though single readings can be large; an effect the other way counts as inactive or inconclusive; further: nearly all actives have a fitted effect of over 55% in size
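ThT emission at 510 nm, taken 1 hr after adding 30 uM dye, quantifies aggregates formed when 20 uM heparin acts on human tau K18 P301L for 6 hr at 37 C.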
HPGD block: HPGD (human) dehydrogenase inhibition; P15428; purified HPGD, NADH fluorescence kinetic, PGE2 substrate; Potency, µM, hits mostly inhibitors; 150,000 tested, 4.3% active
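NADH formation kinetics: reaction with 30 uM PGE2 and 1 mM NAD+ (final), 20 nM enzyme, Tris-HCl pH 8 with Tween 20, after 15 min compound preincubation at room temperature. Fluorescence change, last versus first of five reads.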
Tau fluor cs: counter-screen for tau fibril formation inhibitors | tau K18 P301L (four-repeat tau fragment) Alexa594 fluorescence, heparin fibrillization | Potency, µM (series often up to 57.7 µM) | 280,000 tested, 0.93% active; active means well fitted curve in the direction sought with a large enough effect; inconclusive means small, poorly fitted or top-dose-only effect, or another doubt; inactive means no such curve, though single readings can be large; an effect the other way counts as inactive or inconclusive; further: nearly all actives have a fitted effect of over 55% in size
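Human K18 P301L tau (15 uM unlabeled plus 0.24 uM Alexa 594-labeled, final) in 100 mM sodium acetate pH 7 was mixed with compound and 20 uM heparin and incubated 6 hr at 37 C.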
Of the large screens only hits and unclear results are named; the others gave an inactive call; [ ] = another dose, or the depositor's remark. Unless noted, the call rests on the fitted dose curve; in most records, active means well fitted inhibition curve with a large enough effect (not every such curve was filed as active); inconclusive means small, poorly fitted or top-dose-only effect, or another doubt; inactive means no such curve, though single readings can be large or run the other way.

C=C(C)Cn1c(SCC#N)nc2ccccc2c1=O	ALDH1A1 inh 10µM
CCc1ccc(NS(=O)(=O)c2ccc3[nH]cc(C(=O)NCc4ccc(C)cc4)c(=O)c3c2)cc1	Tau fibril FP 3.5µM, Tau fluor cs inconclusive (no result: KDM4E inh, ALDH1A1 inh, HPGD block)
CCN(c1ccccc1)S(=O)(=O)c1cc(C(=O)Nc2ccc(F)c(F)c2)ccc1F	Tau fibril FP 14µM, Tau fluor cs inconclusive
O=C(CSc1ccc2nnc(CCNS(=O)(=O)c3ccccc3)n2n1)Nc1nc2ccccc2s1	KDM4E inh inconclusive, ALDH1A1 inh 25µM
CCN(CCCNC(=O)c1nn(-c2ccc(OC)c(Cl)c2)c(=O)c2c1c1ccccc1n2C)c1cccc(C)c1	none (no result: KDM4E inh, ALDH1A1 inh, HPGD block)
Cc1ccc(C(=O)COC(=O)CN2C(=O)C3C4CCC(C4)C3C2=O)cc1[N+](=O)[O-] (centres undefined)	ALDH1A1 inh 20µM (no result: HPGD block)
CCCCC/C=C\C/C=C\CCCCCCCC(=O)NCC(=O)O	none
CN1CCc2c(sc3c2c(=O)n(-c2ccccc2)c2nnc(SCc4ccccc4)n32)C1	KDM4E inh inconclusive, ALDH1A1 inh 25µM, HPGD block inconclusive
N#Cc1cc(N)ccc1Sc1ccccc1	KDM4E inh inconclusive, Tau fibril FP inconclusive, ALDH1A1 inh inconclusive, HPGD block inconclusive, Tau fluor cs inconclusive
COc1ccccc1CNC(=O)Cn1nc(C)n2cccc2c1=O	Tau fibril FP inconclusive, Tau fibril ThT inconclusive (no result: KDM4E inh, ALDH1A1 inh, HPGD block)
Cc1ccc(NCc2nnc(SCC(=O)NNC(=O)Cc3ccccc3)n2C)cc1	none (no result: ALDH1A1 inh, HPGD block)
O=C(O)/C=C/C(=O)N1CCN(C(c2ccccc2)c2ccccc2)CC1	KDM4E inh inconclusive, Tau fibril FP inconclusive, ALDH1A1 inh inconclusive, Tau fibril ThT inconclusive (no result: HPGD block)
COc1ccc(Nc2oc(/C=C/c3cc(OC)c(OC)c(OC)c3)nc2C#N)cc1	Tau fluor cs inconclusive (no result: KDM4E inh, ALDH1A1 inh, HPGD block)
Cc1nc2ccc(S(=O)(=O)NCC(=O)NC(C)c3ccccc3)cc2s1 (centres undefined)	none (no result: HPGD block)
COC(=O)c1ccc(NC(=O)CSc2ncc3c(n2)-c2cc(Cl)ccc2N(Cc2ccccc2)S3(=O)=O)cc1	Tau fibril FP 16µM, Tau fluor cs inconclusive (no result: KDM4E inh, ALDH1A1 inh, HPGD block)
CCOc1ccccc1NC(=O)CCS(=O)(=O)c1ccc2c(c1)oc(=O)n2C	none (no result: KDM4E inh, ALDH1A1 inh, HPGD block)
O=[N+]([O-])c1ccc(N=Nc2ccc(O)cc2O)cc1	ALDH1A1 inh 10µM, Tau fibril ThT 2.5µM, Tau fluor cs 14µM[quencher]
Cc1ccc(/C=C2\CCCC3=C2NC(=S)NC3c2ccc(C)cc2)cc1 (centres undefined)	KDM4E inh inconclusive, ALDH1A1 inh inconclusive, Tau fibril ThT inconclusive, HPGD block 32µM
NC(=O)CSc1nc2cc3c(cc2c(=O)n1CCCCCC(=O)NCc1ccc2c(c1)OCO2)OCO3	none (no result: KDM4E inh, ALDH1A1 inh, HPGD block)
COc1ccc(C(=O)N2CCN(c3nc4c(OC)cccc4s3)CC2)cc1OC	none (no result: KDM4E inh, ALDH1A1 inh, HPGD block)
Cc1ccc(NC2SC(=O)N(Cc3cccc(C(=O)O)c3)C2=O)cc1 (centres undefined)	ALDH1A1 inh 25.1µM
CC1CCc2nc3ccc(S(=O)(=O)N4CCC(C(=O)NC5CCCC5)CC4)cc3c(C(=O)O)c2C1 (centres undefined)	ALDH1A1 inh 40µM
CC(C(=O)NC1CCCc2ccccc21)N1CCN(Cc2ccc3c(c2)OCO3)CC1 (centres undefined)	ALDH1A1 inh 6.3µM
COc1ccc(-c2nc(=S)[nH][nH]2)cc1	KDM4E inh inconclusive, ALDH1A1 inh 13µM, HPGD block 13µM
Cc1ccccc1-n1nnnc1SC1CCOC1=O (centres undefined)	ALDH1A1 inh 11µM
Cc1ccc(C(=O)c2ccc(N3CCOCC3)c(F)c2)cc1	ALDH1A1 inh inconclusive, HPGD block 28.2µM
O=P(c1ccccc1)(c1ccccc1)c1nc(-c2ccccc2)oc1N1CCOCC1	KDM4E inh inconclusive (no result: ALDH1A1 inh, HPGD block)
COCCCn1c(SCC(=O)OC2CCCCC2)nnc1-c1ccco1	ALDH1A1 inh inconclusive
Cc1ccc(NC(=O)/C(C#N)=C\c2ccc(Cl)cc2Cl)cc1C	none (no result: KDM4E inh, ALDH1A1 inh, HPGD block)
CC(C)c1ccc(Nc2c(-c3ccccn3)nc3ccccn23)cc1	Tau fibril ThT inconclusive, Tau fluor cs inconclusive (no result: KDM4E inh, ALDH1A1 inh, HPGD block)
COc1cccc(NC=C2C(=O)OC(C)(C)OC2=O)c1	ALDH1A1 inh 10µM
N#CC1=C(N)N2C(=C(C#N)C1c1ccccc1)Sc1ccccc12 (centres undefined)	ALDH1A1 inh inconclusive
Cc1ccc(S(=O)(=O)CCSc2nccn2C)cc1	KDM4E inh inconclusive (no result: HPGD block)
